In the library only some 27% were active in any assay of this set; here they are far more common.
sEH inhibitor: soluble epoxide hydrolase inhibitors, primary screen, biochemical, human sEH; inhibition, % at 2 µM; recombinant human sEH enzymatic activity assay; AID 707, 2007; 91,000 compounds, 0.34% hits; in the data active = inhibition above about 80%
Target sequence (P34913 whole entry, looked up): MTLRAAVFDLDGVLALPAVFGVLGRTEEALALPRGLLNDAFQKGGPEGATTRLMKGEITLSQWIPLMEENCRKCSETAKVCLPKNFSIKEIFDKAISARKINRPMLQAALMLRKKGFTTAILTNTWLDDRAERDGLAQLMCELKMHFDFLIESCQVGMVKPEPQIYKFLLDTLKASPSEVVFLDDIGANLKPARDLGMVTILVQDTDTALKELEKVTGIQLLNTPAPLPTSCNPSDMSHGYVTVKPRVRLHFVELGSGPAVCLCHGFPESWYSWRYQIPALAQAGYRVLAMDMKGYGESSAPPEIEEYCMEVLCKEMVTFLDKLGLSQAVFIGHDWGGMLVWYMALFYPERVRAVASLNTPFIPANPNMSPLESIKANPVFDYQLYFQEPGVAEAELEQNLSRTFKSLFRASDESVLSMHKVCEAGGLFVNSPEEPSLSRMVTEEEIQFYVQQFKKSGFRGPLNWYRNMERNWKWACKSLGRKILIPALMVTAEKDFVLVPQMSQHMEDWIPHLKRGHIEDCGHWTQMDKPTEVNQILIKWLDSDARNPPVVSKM
CYP2C19 activ: human CYP2C19 activators, primary screen, biochemical, luminescence | Cytochrome P450 2C19 (Homo sapiens), P33261 | AID 1025, 2008 | 96,000 tested, under 10 active | activation factor at 5 µM | recombinant CYP2C19, luciferin-H EGE luminescence; hits give high values; 0 = fully inhibited enzyme, 1 = untreated enzyme;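 active = activation factor of at least 2 at 5 µM in the primary screen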;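 note: 0 = wells with 2.5 mM tranylcypromine and 1 = vehicle-only wells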
CYP2C19 inh: blockers of cytochrome P450 2C19 activity – biochemical, luminescence, ADME assay, primary screen | CYP2C19 Supersomes, luciferin-H EGE luminescence, 30 min | inhibition, % at 5 µM | P33261 | 96,000 compounds, 21% hits;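 active = CYP2C19 inhibition above a set limit at 5 µM in the primary screen, cut at about 50% in these data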;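 note: plate controls were negative control wells for no effect and 2.5 mM tranylcypromine positive control for full effect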
sEH activator: soluble epoxide hydrolase activators, primary screen, biochemical, human sEH. purified human sEH enzymatic activity, activator screen. activation, % at 2 µM. 91,000 compounds, 0.04% hits; in the data active = activation above about 37%
CYP2C9 activ: human CYP2C9 activators, primary screen, biochemical, luminescence; Cytochrome P450 2C9 (Homo sapiens), P11712; recombinant CYP2C9, luciferin-H conversion; hits give high values; factor 1 = untreated enzyme, 0 = blocked; activation factor at 5 µM; 96,000 compounds, 1.4% hits;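 active = activation factor of 2 or more for CYP2C9 at a 5 µM dose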;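 note: 0 = sulfaphenazole-blocked wells and 1 = vehicle-only wells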
CYP2C9 inhib: blockers of cytochrome P450 2C9 activity – biochemical, luminescence, ADME assay, primary screen. AID 777, 2007. CYP2C9 Supersomes, luciferin-H conversion. inhibition, % at 5 µM. P11712. 96,000 compounds, 20% hits;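 active = blocking of liver enzyme CYP2C9 beyond about 50% at 5 µM, limit read from the data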
An asterisk follows results filed as active; · = not tested or not shown.

SMILES	sEH inhibitor	CYP2C19 activ	CYP2C19 inh	sEH activator	CYP2C9 activ	CYP2C9 inhib
CCOC(=O)c1c(C)[nH]c(C(=O)COC(=O)CSC)c1C	15.8	0.6	40.6	-14.7	0.4	56.5*
CCN(CC)CCCN1C(=O)C(O)=C(C(=O)c2cccs2)C1c1ccccn1 (centres undefined)	1.5	·	·	3.6	·	·
COc1cccc2c(=O)n(CC(=O)Nc3ccc(F)cc3)ccc12	-3.1	1	4.7	2.0	1	-4.2
Cc1ccc(NS(=O)(=O)c2ccccc2)c2c1CC(C)(C)O2	10.0	0.3	65.7*	-7.1	2*	-100.0
CC(C)CCOP(=O)(c1ccc(N(C)C)cc1)C(O)c1ccccn1 (centres undefined)	-6.1	0.2	80.3*	3.1	0.6	44.0
CCCCOC(=O)CN1C(=O)c2ccc(C(=O)OCCCC)cc2C1=O	1.1	0.1	87.5*	-3.0	0.3	69.8*
COc1ccc(NS(=O)(=O)c2ccc3oc(Nc4ccc5c(c4)OCCO5)nc3c2)cc1	9.6	0.5	51.3*	-5.9	0	96.3*
COc1ccc(NC(=O)c2ccc(C(=O)c3cc(OC)ccc3OC)cc2)cc1	7.8	1	-0.2	-5.2	0.9	10.6
CCSc1nc2cc(OC)c(OC)cc2c(=O)n1CCc1ccccc1	7.0	0.8	19.3	-7.5	0.5	49.1
O=C1COc2ccc(C(=O)CSc3nnc(Cc4cccs4)n3-c3ccccc3)cc2N1	-2.4	0.9	14.9	3.4	0.2	84.7*
CCC(=O)N1CCc2cc(S(=O)(=O)N3CCc4ccccc4C3)ccc21	-15.6	0.9	6.9	17.3	0.9	6.7
O=C1CS/C(=N\c2ccccn2)N1C1CCCCC1	-8.8	1	3.7	8.5	0.9	8.6
CCOc1ccc2nc(Nc3nc(CSc4nnnn4-c4ccccc4)cc(=O)[nH]3)nc(C)c2c1	-0.6	0.5	53.3*	1.5	0.5	51.1*
c1ccc(SCc2nc(-c3ccncc3)no2)cc1	15.1	0	95.5*	-12.6	0.2	82.8*
CN(C)C(/C=C/Nc1ccc(F)cc1F)=C(C#N)C#N	·	0.5	48.7	·	0.8	24.5
CCCCn1c(CN2C(=O)c3ccccc3C2=O)nc2ccccc2c1=O	-8.2	0.9	6.5	6.9	0.7	28.3
C=CCOc1cccc(C2C(C(=O)c3ccc(C)o3)=C(O)C(=O)N2Cc2ccncc2)c1 (centres undefined)	8.6	0.9	11.5	-9.2	0.4	61.8*
CCN1CCCC1CNC(=O)CSc1cc(=O)n(C)c2cc(Cl)ccc12 (centres undefined)	·	1.2	-20.2	·	1.1	-8.4
COc1ccc(-n2c(SCC(=O)NCCC(C)C)nc3ccsc3c2=O)cc1	6.9	0.9	7.0	-4.3	0.9	13.5
O=C(CN1C(=O)c2ccccc2C1=O)Nc1sc2c(c1C(=O)NCc1ccco1)CCCC2	-14.2	0.8	18.9	18.2	0.2	81.6*
O=C(NCCCN=C1NS(=O)(=O)c2ccccc21)c1ccc(S(=O)(=O)N2CCOCC2)cc1	12.1	1.1	-9.1	-10.2	0.8	18.6
O=C1c2cccnc2C(=O)N1c1ccccc1-c1ccccc1	·	0.4	55.7*	·	0.7	27.6
O=C(c1ccc2c(c1)OCO2)[C@@H]1[C@@H]2C(=O)N(C3CCCCC3)C(=O)[C@@H]2C2c3ccccc3C=CN21 (some centres undefined)	·	0.4	58.1*	·	0.2	76.3*
O=C(CCCOc1ccc(Cl)cc1Cl)N1CCc2ccccc2C1	-1.3	·	·	4.1	·	·
N#Cc1c(NCCCO)nc(-c2ccco2)c2c1CCCC2	3.8	0.4	60.9*	-4.7	0.1	91.7*
SMILES	sEH inhibitor	CYP2C19 activ	CYP2C19 inh	sEH activator	CYP2C9 activ	CYP2C9 inhib
Cn1c(SCc2ccc(Br)cc2)nnc1-c1ccncc1	0.9	0.1	94.2*	-0.9	0.3	74.8*
Cc1ccc(C)c(C(=O)CCC(=O)Nc2cccnc2)c1	-15.3	0.5	47.6	14.5	1.2	-23.4
COC(=O)COc1cccc(-n2cnnn2)c1	6.3	0.9	8.0	-7.5	0.9	6.0
CCCOc1c(Cl)cc(/C=N/O)cc1OCC	-17.3	0.7	31.8	16.5	0.7	33.5
Cc1ccc(N(CC(=O)Nc2ccc(C)cn2)S(=O)(=O)c2c(C)nn(C)c2C)cc1	·	0.2	76.3*	·	0.2	83.9*
CCOC(=O)C1CCN(C(=O)COc2ccc(Cl)cc2Cl)CC1	-1.8	0.2	79.9*	3.9	1.4	-40.2
Cc1sc2ncnc(Sc3nnnn3-c3ccccc3)c2c1C	8.1	0.4	56.1*	-9.3	0.8	22.6
COc1ccc2c(c1)C(=O)N(c1ccccc1OC)C(=O)C2(C)C	-3.9	0.2	83.9*	3.5	0.4	62.9*
Cn1c(SCc2cc(=O)n3cc(Br)ccc3n2)nnc1C1COc2ccccc2O1 (centres undefined)	6.2	0.7	29.8	-7.4	0.5	53.6*
CCn1c(SCC(=O)NCC(=O)Nc2ccc(F)cc2)nnc1-c1cccs1	5.9	0.7	30.6	-6.4	0.1	93.0*
Cc1noc(C)c1S(=O)(=O)Nc1ccc(C(=O)N2CCc3ccccc3C2)cc1	1.7	0.9	12.7	-0.6	0.4	58.9*
C=CCn1c(SCC(=O)NCC2CCCO2)nnc1C1CCCCC1 (centres undefined)	-1.6	0.9	7.5	-0.9	0.9	14.9
CN=C1S/C(=C\c2cccn2-c2cccc(Br)c2)C(=O)N1C	10.0	·	·	-7.8	·	·
Cc1ccc(C2C3=C(CC(C)(C)CC3=O)Nc3n[nH]c(C)c32)cc1 (centres undefined)	7.4	0.7	26.5	-7.2	0.9	13.0
COC(=O)c1ccc(COc2ccc3c(C)c(C)c(=O)oc3c2)o1	-0.9	0.8	15.5	4.0	0.8	19.7
CC(C)(C)NC(=O)C(=O)NNC(=O)C12CC3CC(CC(C3)C1)C2	1.4	1.1	-7.7	-0.2	0.9	11.6
O=C(COc1ccccc1)NC(Cc1c[nH]c2ccccc12)C(=O)O (centres undefined)	9.9	0.7	25.5	-11.1	0.7	30.9
CC1=C(C(=O)OCCOC(C)C)C(c2cc3c(cc2Br)OCO3)C2=C(CCCC2=O)N1 (centres undefined)	-2.1	0.1	88.7*	0.7	0.8	23.1
O=C(COc1ccc(Cl)cc1)N1CCN(c2ccc([N+](=O)[O-])c(N3CCCCC3)c2)CC1	1.9	0	98.3*	-1.8	0.4	60.7*
Cc1cccc(N2CCN(C(=O)c3ccc(N4CCCC4=O)cc3)CC2)c1C	-9.0	0.5	52.2*	9.6	0.3	70.1*
CCn1c(COc2ccc3c(c2)CCCC3)nnc1SCC(=O)Nc1nccs1	-16.8	0.9	10.3	13.9	0.9	6.7
O=C(c1ccc(Br)o1)N1CCN(c2ccc3nnc(-c4ccccc4)n3n2)CC1	-0.8	0.2	79.3*	0.8	0.1	87.6*
CCC(C)NS(=O)(=O)c1ccc(S(=O)(=O)N(CC(=O)Nc2ccccc2)Cc2ccco2)cc1 (centres undefined)	-0.1	0.7	28.7	-1.6	0.6	41.6
COc1ccc(C2SCC(=O)N2c2c(C)n(C)n(-c3ccccc3)c2=O)cc1 (centres undefined)	·	0.6	44.2	·	0.6	39.5

Source: PubChem (several laboratories)
